High-throughput results (PubChem BioAssay)
A selection: hits, their analogues and other compounds. The true share with any hit is near 12%.
Sfp inh = qHTS Assay for Inhibitors of Bacillus subtilis Sfp phosphopantetheinyl transferase (PPTase); 4'-phosphopantetheinyl transferase ffp (Bacillus subtilis), Q9F4F7; Biochemical Sfp PPTase activity, qHTS; Potency, µM, for the others: largest response in the series, negative = inhibition, hits mostly inhibitors; hit rate 3.5% among 310,000; AID 1490, 2009;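 further: the enzyme is Sfp with the accession as filed and its product quenches rhodamine fluorescence; 0% = enzyme reaction without inhibitor and -100% = no enzyme wells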
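Fluorescence-quenching assay with 15 nM Sfp, 5 uM rhodamine-CoA and 12.5 uM BHQ-2-labelled ybbR peptide in pH 7.6 Hepes/MgCl2 buffer. Enzyme was pre-incubated with compound for 15 min at room temperature. Rate was taken from the 30-min fluorescence change (525/598 nm).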
RORgamma inh = qHTS for inhibitors of ROR gamma transcriptional activity. Drosophila S2 Gal4-RORgamma UAS-luciferase reporter, 20 h. Potency, µM (top dose mostly 53.6 µM), for the others: at the highest dose activity change, negative = inhibition, most hits filed as inhibitors. hit rate 5.4% among 310,000; further: nearly all actives have a fitted effect of over 60% in size
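Schneider cells (Drosophila), stable Gal4 DBD–ROR gamma + UAS-luc; 1 hr cmpd preincubation; Cu2+ induction 700 uM final; 20 hr ambient; luminescence.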
VP16 counter = VP16 counterscreen qHTS for inhibitors of ROR gamma transcriptional activity; hit rate 3.5% among 310,000; Drosophila S2 Gal4-VP16 UAS-luciferase, luminescence, 20 h; Potency, µM (series often up to 53.6 µM), for the others: at the highest dose activity, negative = inhibition, actives largely listed as inhibitors;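 further: Gal4-VP16 expression switched on by copper sulfate through the metallothionein promoter; nearly all actives have a fitted effect of over 50% in size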
ALDH1A1 block = qHTS Assay for Inhibitors of Aldehyde Dehydrogenase 1 (ALDH1A1); hit rate 7.3% among 220,000; Potency, µM (titrated, usually from 75.3 µM), for the others: top-dose activity, negative = inhibition, most hits filed as inhibitors; Aldehyde dehydrogenase 1A1 (Homo sapiens), P00352; Purified ALDH1A1, NADH fluorescence, propionaldehyde substrate; AID 1030, 2008; active means well fitted inhibition curve with a large enough effect, not every such curve was filed as active; inconclusive means small, poorly fitted or top-dose-only effect, or another doubt; inactive means no such curve, though single readings can be large or run the other way;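 further: plate controls were no enzyme wells and a reference inhibitor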
Target sequence (P00352 whole entry, looked up): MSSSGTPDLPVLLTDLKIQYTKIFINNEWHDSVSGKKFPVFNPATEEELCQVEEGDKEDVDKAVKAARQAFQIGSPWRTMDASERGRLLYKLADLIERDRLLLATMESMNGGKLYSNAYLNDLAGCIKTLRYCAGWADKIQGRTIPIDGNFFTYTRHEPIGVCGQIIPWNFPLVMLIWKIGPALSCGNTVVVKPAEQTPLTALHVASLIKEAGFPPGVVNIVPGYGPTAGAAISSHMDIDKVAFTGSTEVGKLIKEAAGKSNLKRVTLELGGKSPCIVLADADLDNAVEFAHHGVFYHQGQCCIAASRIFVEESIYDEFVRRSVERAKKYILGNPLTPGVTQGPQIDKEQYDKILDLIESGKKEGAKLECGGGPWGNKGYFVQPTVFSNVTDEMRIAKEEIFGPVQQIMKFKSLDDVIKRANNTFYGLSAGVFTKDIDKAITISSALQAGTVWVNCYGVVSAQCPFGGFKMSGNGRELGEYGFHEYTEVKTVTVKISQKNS
PLK1 PBD inh = qHTS for Inhibitors of PLK1-PDB (polo-like kinase 1 - polo-box domain): Primary Screen. Plk1 PBD binding of FITC phosphopeptide, fluorescence polarization. Serine/threonine-protein kinase PLK1 (Homo sapiens), P53350. Potency, µM, without a hit: max response, negative = inhibition, hits mostly inhibitors. AID 720504, 2013. hit rate 2.8% among 360,000; further: series mostly up to about 57 µM; nearly all actives have a fitted effect of over 65% in size
* hit, by the source's call; ? = inconclusive; nt = no result given; [ ] = dose if it differs, or a comment. Unless noted, the call rests on the fitted dose curve; in most records, active means well fitted curve in the direction sought with a large enough effect; inconclusive means small, poorly fitted or top-dose-only effect, or another doubt; inactive means no such curve, though single readings can be large; an effect the other way counts as inactive or inconclusive. Unless noted, on the % scale 0 is the no-effect control and ±100 the full control effect; potency means the concentration at half of the fitted maximal effect.

SMILES | Sfp inh | RORgamma inh | VP16 counter | ALDH1A1 block | PLK1 PBD inh
CCCn1c(SCC(=O)Nc2ccccc2N2CCCCC2)nc2c1c(=O)n(C)c(=O)n2C | 35µM* | -13% | -6% | -4% | -7%
O=C(N=Nc1c(O)n(C2OC(=O)c3ccccc32)c2ccccc12)c1ccc(O)cc1 (stereo unspecified) | 12% | 2.8µM* | 2.8µM* | 2% | 3%
C=CCn1c(SCC(=O)c2cccs2)nc2sc(C)cc2c1=O | 6% | ? | 6% | 11µM* | -18%
CCOC(=O)N1CCN(Cc2nc3c(c(=O)n(C)c(=O)n3C)n2Cc2cc(C)ccc2C)CC1 | 3% | ? | 9% | 0.89µM* | nt
O=C(N1CCOCC1)C12OC3CC(CC(C3)O1)O2 | nt | nt | nt | nt | -8%
N#CCSc1nc2ccccc2c(=O)n1CCCC(=O)NCC1CCCO1 (stereo unspecified) | 12% | 26% | 5% | 28µM* | -1%
CC(=O)N[C@@H]1C(O[C@H]2O[C@H](C(=O)O)C(O)[C@H](O)[C@H]2O)[C@H](O)[C@@H](CO)O[C@H]1O[C@@H]1C(C(=O)O)O[C@@H](O[C@H]2[C@H](O)[C@@H](CO)OC(O)[C@@H]2NC(C)=O)[C@H](O)[C@H]1O (stereo partly specified) | 26% | -2% | -4% | nt | nt
O=[N+]([O-])c1ccc(S(=O)(=O)CC(CN2CCCCC2)N2CCCCC2)cc1 (stereo unspecified) | 0% | -10% | 15% | 7.1µM* | ?
COc1cccc(N2CCN(C(=O)c3ccc(OC)c(S(=O)(=O)NC4CC4)c3)CC2)c1 | nt | nt | nt | nt | 1%
O=C(CC[C@H]1O[C@@H](n2ccc(=O)[nH]c2=O)[C@H](O)[C@@H]1O)N[C@H](Cc1ccccc1)C(=O)NCC1CCCO1 (stereo partly specified) | nt | nt | nt | nt | -3%
CC(C)[C@H](/C=C/C[Si](C)(C)C)[C@H](C)C(O)/C=C/CCCOC(=O)C(C)(C)C (stereo partly specified) | 5% | -14% | 1% | nt | nt
COc1ccc(CC(=O)Nc2cc(S(=O)(=O)N3CCCCC3)ccc2OC(C)C)cc1OC | nt | nt | nt | nt | 2%
O=C(O)CC(NC(=S)NCc1ccccc1)C(=O)O (stereo unspecified) | -6% | 16µM* | 11µM* | 1% | -7%
c1ccc(N(c2ccccc2)c2nc(N3CCCC3)nc(-n3ccnc3)n2)cc1 | 45µM* | 7.1µM* | 11µM* | 2% | 0%
COc1cccc(NC(=O)c2ccc(-c3ccc([N+](=O)[O-])cc3)o2)c1 | 20µM* | 11% | 0% | ? | -13%
Cc1cc(C)nc(NC(=S)NC(=O)c2ccccc2F)n1 | nt | nt | nt | nt | -4%
CCC(=O)N1CCCC(C)(C(=O)Nc2ccc3scnc3c2)C1 (stereo unspecified) | nt | nt | nt | nt | -5%
Cc1cc(NC(=O)CSc2n[nH]c(N)n2)no1 | 18% | -8% | -1% | 7% | 7%
Fc1ccc2nc(Nc3nc4cc5c(cc4s3)OCCO5)sc2c1 | -11% | 11µM* | 13µM* | ? | -7%
Brc1ccc2[nH]c3nc(SCCN4CCOCC4)nnc3c2c1 | 4% | 18% | 6% | ? | -7%
Cc1ccc(S(=O)(=O)N2CN(Cc3ccco3)c3nc4ccccc4nc32)cc1 | -29% | 38% | -15% | ? | -11%
O=C(CCN1CCC2CCC(C2)C1)c1ccccc1 (stereo unspecified) | nt | nt | nt | nt | 13µM*
CCOC(=O)C(=NC1CCS(=O)(=O)C1)NNc1cc(Cl)ccc1Cl (stereo unspecified) | -6% | -4% | -7% | nt | 3%
COc1ccc(/C=N/NC(=O)CCC(=O)Nc2ccc(F)cc2)c(OC)c1 | 21% | 20%[1.91 µM] | 2% | nt | -10%
Cc1cc(C(=O)N/N=C/c2ccccn2)n[nH]1 | 40µM* | -23% | 7% | -7% | 6%
SMILES | Sfp inh | RORgamma inh | VP16 counter | ALDH1A1 block | PLK1 PBD inh
N#Cc1cccc(CS(=O)(=O)c2nnnn2C2CCCCC2)c1 | -15% | -42% | 6% | 25µM* | nt
COc1ccccc1N1CN(S(=O)(=O)c2ccc(C)cc2)c2nc3ccccc3nc21 | nt | nt | nt | nt | 1%
CNC(=S)N/N=C/c1c(C)nn(-c2ccc(F)cc2)c1Cl | -1% | 2.8µM* | 7.1µM* | -12% | -15%
c1ccc(CCNc2nc(-c3ccccn3)nc3ccccc23)cc1 | -12% | 0.25µM* | 4.5µM* | nt | -8%
CC(=O)Nc1ccc(-c2csc(NCc3ccccc3)n2)cc1 | -13% | 15% | -2% | ? | -16%
C=CCN(CC=C)C(=O)c1c(OC)cccc1OC | 0% | 22% | -7% | 11% | -6%
Cc1c(C(=O)NNC(=O)c2ccccc2O)oc2ccccc12 | nt | nt | nt | nt | -5%
COc1cc(CC(=O)OCC(=O)Nc2ccc(S(=O)(=O)N3CCCC3)cc2)cc(OC)c1OC | 10% | -5%[10 µM] | 0% | 20µM* | -16%
COc1ccc(COC(=O)N/N=C2/C[C@@H](O)[C@@H](O)[C@@H]3[C@@H]4C(=O)N(C5CCCCC5)C(=O)[C@H]4CC[C@H]23)cc1 | -1% | 6%[10 µM] | 10%[10 µM] | -6%[13.5 µM] | nt
COc1cc(/C=C(/C#N)c2ccc(F)cc2)ccc1Oc1ccc([N+](=O)[O-])cn1 | 15% | ? | -20% | -1% | -7%
COc1cc(Cl)c(C)cc1NC(=O)CN1CCN(C(=O)C2CC2)CC1 | nt | nt | nt | nt | -2%
CCCCCCCCCCCCC(=O)N1CCCC[C@H]1CNC(=O)[C@@H](N)CCCCN | 50µM* | 11% | -1% | -3% | nt
O=C(NC(=S)Nc1ncccn1)c1ccc(Cl)cc1Cl | -10% | 7.1µM* | -1% | 20% | -20%
O=C(c1cc(-c2ccc(F)cc2)on1)N1CCCCCC1 | 8% | -2% | -10% | nt | -9%
COCCCNC(=O)c1ccccc1C(F)(F)F | 11% | 13% | -4% | nt | 15µM*
COc1ccccc1OCc1ccc(C(=O)N2CCCCC2)o1 | 7% | 14% | 1% | nt | -7%
COc1ccc(-c2nc(CSCC(=O)NCCCN3CCCC3=O)c(C)o2)cc1 | 5% | -24% | 11µM* | nt | -1%
NC(=S)N/N=C/c1coc2ccc(O)cc2c1=O | 1.6µM* | -17% | 0% | ? | 0%
CCOc1ccc(/C=N/NC(=O)CN2CCSCC2)cc1 | -18% | -2% | -4% | ? | -3%
COc1cc(-c2cc(C(=O)Nc3ccc(S(=O)(=O)Nc4ncccn4)cc3)c3ccccc3n2)cc(OC)c1OC | 11% | -35% | 11µM* | 325% | 27µM*
O=C(NNc1nc2cc3c(cc2s1)OCCO3)c1ccc(F)cc1 | 56µM* | 2.8µM* | ? | 0% | -2%
COc1ccc(CNC(=O)COC(=O)CC2CCCC2)cc1 | -10% | 3% | -11% | 7.9µM* | -4%
